Assay outcomes deposited in PubChem by several laboratories.
ADAM17 inh: ADAM17 inhibitors, primary screen, biochemical, QFRET | recombinant ADAM17, EDANS/DABCYL FRET peptide cleavage | 370,000 compounds, 0.83% hits | inhibition, % at 6.95 µM | Disintegrin and metalloproteinase domain-containing protein 17 (Homo sapiens), P78536 | AID 720648, 2013;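 active = inhibition above the mean of compounds lying between control limits plus 3 SD, set per campaign, cut at about 8.5% in these data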
GC-B act: human GC-B receptor activators, primary screen, HEK293 GC-B cells, cGMP TR-FRET, EC30 CNP; 0% at EC30 CNP, 100% saturating CNP; activation, % at 10 µM; 370,000 compounds, 0.11% hits;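 active = activation at 10 µM reaching about 35% in either raw or pattern-adjusted values, limit read from the data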
FAS TE block: FAS thioesterase domain inhibitors, primary screen, biochemical, fluorescence intensity, uHTS; Fatty acid synthase (Homo sapiens), P49327; recombinant FAS-TE, OMFH fluorogenic substrate, fluorescence endpoint; inhibition, % at 15 µM; 360,000 compounds, 0.67% hits; AID 602261, 2012;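 active = compounds whose normalised, plate-corrected inhibition of enzyme fluorescence in the single-dose primary screen is 50% or more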
ADAM10 inh: human ADAM10 inhibitors, primary screen, biochemical, QFRET, HTS. Disintegrin and metalloproteinase domain-containing protein 10 (Homo sapiens), O14672. recombinant ADAM10, EDANS/DABCYL FRET peptide cleavage, 3 h. inhibition, % at 7 µM. 370,000 compounds, 0.62% hits. AID 720582, 2013;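 active = inhibition above a per-campaign cutoff equal to the mean of compounds falling between control-based bounds plus 3 SD, cut at about 20% in these data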
GC-A act: GC-A stimulated cGMP production enhancers – HEK293 GC-A cells, cGMP TR-FRET, EC30 ANP, primary screen. Atrial natriuretic peptide receptor 1 (Homo sapiens), P16066. 0% at EC30 ANP, 100% saturating ANP. activation, % at 10 µM. 370,000 compounds, 0.14% hits. AID 1671463, 2021; in the data active = activation above about 40%
Target sequence (P16066 whole entry, looked up): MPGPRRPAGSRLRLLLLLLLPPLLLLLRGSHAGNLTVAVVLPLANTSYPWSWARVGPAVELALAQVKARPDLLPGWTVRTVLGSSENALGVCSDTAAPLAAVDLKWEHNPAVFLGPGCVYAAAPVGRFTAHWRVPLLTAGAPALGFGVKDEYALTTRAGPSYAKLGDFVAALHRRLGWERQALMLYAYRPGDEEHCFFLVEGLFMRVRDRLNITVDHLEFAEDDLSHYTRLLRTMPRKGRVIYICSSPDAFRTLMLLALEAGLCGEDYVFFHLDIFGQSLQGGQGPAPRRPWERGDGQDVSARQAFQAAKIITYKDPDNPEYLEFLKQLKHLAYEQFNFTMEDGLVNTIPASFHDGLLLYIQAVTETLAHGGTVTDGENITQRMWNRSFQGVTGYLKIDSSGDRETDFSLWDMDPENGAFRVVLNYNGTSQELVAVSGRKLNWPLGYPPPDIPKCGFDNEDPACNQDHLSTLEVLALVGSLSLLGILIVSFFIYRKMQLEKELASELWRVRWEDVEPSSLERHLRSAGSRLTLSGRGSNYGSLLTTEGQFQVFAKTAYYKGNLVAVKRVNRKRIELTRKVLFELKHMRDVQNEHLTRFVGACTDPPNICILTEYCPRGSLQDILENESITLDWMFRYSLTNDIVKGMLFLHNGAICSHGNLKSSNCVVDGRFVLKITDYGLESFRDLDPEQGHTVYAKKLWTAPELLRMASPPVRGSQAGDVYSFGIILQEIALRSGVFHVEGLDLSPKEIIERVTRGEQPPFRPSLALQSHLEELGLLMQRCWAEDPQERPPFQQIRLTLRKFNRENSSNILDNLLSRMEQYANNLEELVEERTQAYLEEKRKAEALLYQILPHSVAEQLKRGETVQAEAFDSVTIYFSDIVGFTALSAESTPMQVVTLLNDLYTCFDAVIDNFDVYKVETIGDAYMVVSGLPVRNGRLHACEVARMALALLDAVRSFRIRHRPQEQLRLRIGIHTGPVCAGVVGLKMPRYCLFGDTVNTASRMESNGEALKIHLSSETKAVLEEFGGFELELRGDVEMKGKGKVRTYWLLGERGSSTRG
ADAM10 confirm: human ADAM10 inhibitors, confirmation, biochemical, QFRET, triplicate; AID 743208, 2013; ADAM10 QFRET peptide cleavage, EDANS fluorescence; 2,100 compounds, 1% hits; inhibition, % at 6.95 µM; shares compounds with ADAM10 inh;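 active = inhibition above about 20% chosen separately for each screening run, limit read from the data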
ADAM17 counter: ADAM17 inhibitors, counter-screen for ADAM10 exosite inhibitor project, biochemical, QFRET, high throughput | shares compounds with ADAM10 inh | ADAM17 QFRET peptide cleavage, EDANS fluorescence | inhibition, % at 6.95 µM | 2,100 compounds, 0.5% hits | AID 743214, 2013;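 active = mean triplicate inhibition above the solvent-only control wells' mean plus 3 SD, cut at about 12% in these data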
ADAM10 ctr: ADAM10 inhibitors, counter-screen for ADAM17 exosite inhibitor project, biochemical, FRET, human ADAM10; shares compounds with ADAM17 inh; recombinant ADAM10, EDANS/DABCYL FRET peptide cleavage, 3 h; inhibition, % at 6.95 µM; 2,900 compounds, 47% hits; AID 743256, 2014;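 active = mean inhibition over the triplicate runs exceeds the activity threshold set in the earlier primary screen, cut at about 20% in these data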
ADAM17 confirm: ADAM17 inhibitors, hit retest, confirmation, biochemical, QFRET peptide cleavage | 2,900 compounds, 65% hits | AID 743257, 2014 | inhibition, % at 6.95 µM | recombinant ADAM17, EDANS/DABCYL QFRET peptide cleavage | shares compounds with ADAM17 inh;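 active = mean inhibition across replicates above the hit cutoff set in the primary screen, cut at about 8.5% in these data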
Hits are given with their value; 0 = inactive; - = no result shown. Most compounds without a hit are left out; they make up all but 2% or so of the library.

SMILES	ADAM17 inh	GC-B act	FAS TE block	ADAM10 inh	GC-A act	ADAM10 confirm	ADAM17 counter	ADAM10 ctr	ADAM17 confirm
O=S(=O)(c1cccc(C(F)(F)F)c1)N1CCN(C(=S)NCc2ccco2)CC1	0	0	0	0	0	-	-	-	-
C[C@@H]1CCN(C2CC2)S(=O)(=O)c2ccc(N3CC[C@H](N(C)C)C3)cc2O1	0	0	-	0	0	-	-	-	-
O=C(CSc1nnc(SCc2cccc3ccccc23)s1)Nc1ccc(S(=O)(=O)Nc2nccs2)cc1	11	0	-	35	0	0	0	26	11
S=c1nc(-c2sccc2OCc2ccc(Cl)cc2Cl)[nH][nH]1	11.3	0	0	20.1	0	0	0	0	13.2
COc1ccc(N(CC(O)Cn2cnc3ccccc32)S(=O)(=O)c2ccc(C)cc2)cc1 (centres undefined)	0	0	0	21.6	0	0	0	-	-
CC(C)(C)OC(=O)NCCCC[C@H](NC(=O)c1nc[nH]c1C(=O)NC(c1ccccc1)c1ccccc1)C(=O)OC(C)(C)C	0	0	0	22	0	0	0	-	-
CCN(C)C(=O)CNc1nnnn1-c1ccccc1	0	0	-	0	0	-	-	-	-
COc1ccc(CNC(=O)C(C)n2ccc3cc(S(=O)(=O)N4CCCCCC4)ccc32)cc1 (centres undefined)	12	0	0	28	0	0	0	22	16
COC(=O)C1=C(C)N(Cc2ccc(Cl)cc2)C(=S)NC1c1ccccc1 (centres undefined)	0	0	-	0	0	-	-	-	-
CS(=O)(=O)c1ccc(OC[C@@H](O)CN2CCC(C(O)(c3ccccc3)c3ccccc3)CC2)cc1	0	0	-	0	0	-	-	-	-
COc1cc(/C=N/NC(=O)COc2ccc(Cl)cc2)ccc1OS(=O)(=O)c1ccc(C)cc1	11	0	0	27	0	0	0	51	34
CCC(C)N(C(=O)CSc1nnc(-c2cc(OC)c(OC)c(OC)c2)o1)C(C)CC (centres undefined)	0	0	-	0	0	-	-	-	-
CCCCNC(=O)C[C@H]1C[C@@]2(C(=O)OC)C(=C[C@H](C(C)C)O[C@@H]2C2CC2)N(CCC2=CCCCC2)C1=O	0	0	-	0	0	-	-	-	-
Cc1cccc(NC(=S)N/N=C/c2ccc([N+](=O)[O-])s2)c1	13	0	0	26	0	0	0	23	15
COC(=O)[C@]12C[C@H](CC(=O)NCCCN3CCCC3=O)C(=O)N(Cc3ccc(Cl)cc3Cl)C1=C[C@H](C1CCCC1)O[C@@H]2C	0	0	-	0	0	-	-	-	-
C#CCN(C[C@@H]1[C@@H](OC(=O)NCc2ccccc2F)[C@@H](OC(=O)NCc2ccccc2F)Cn2c(=O)ccc(=O)n21)S(=O)(=O)c1ccc(C)cc1	9.4	0	0	24	0	0	0	22	12
Cc1cccc(Nc2nc(N)c([N+](=O)[O-])c(NCc3ccco3)n2)c1	16	0	0	31	0	0	0	20	10
CCOC(=O)c1c(NC(=O)CN2C(=O)NC(C)(c3ccc(OC(F)F)cc3)C2=O)sc(C)c1C (centres undefined)	11	0	0	22	0	0	0	34	20
OC(CC1CC12c1ccccc1-c1ncccc12)(c1ccccc1)c1ccccc1 (centres undefined)	0	0	0	23.7	0	0	0	-	-
CCOc1ccc(NC(=O)c2ccc(CN3CCc4ccccc4C3)cc2)cc1	0	0	0	20	0	0	0	-	-
CSc1nc2ccccc2n1Cc1cccc(F)c1	0	0	0	0	0	-	-	-	-
CC(C)(C)S(=O)N1Cc2cc(C(=O)NCc3ccc4c(c3)OCO4)nc(-c3cccc(-c4ccccc4)c3)c2[C@@H]1CCO (some centres undefined)	9.2	0	0	26.0	0	0	0	0	9.3
CC(C)C[C@H](NC(=O)c1nc[nH]c1C(=O)N1CCN(C(=O)OC(C)(C)C)CC1)C(=O)OCc1ccccc1	9.9	0	0	25	0	0	0	27	11
CCN(CC)C(=O)CC[C@@H]1CC[C@]2(CCCN(C(=O)C3CCCCC3)C2)O1	0	0	-	0	0	-	-	-	-
O=C(/C=C/c1cccc(C(F)(F)F)c1)Nc1cccc(C(F)(F)F)c1	12	0	0	26	0	0	0	29	17
SMILES	ADAM17 inh	GC-B act	FAS TE block	ADAM10 inh	GC-A act	ADAM10 confirm	ADAM17 counter	ADAM10 ctr	ADAM17 confirm
COc1cccc(OC(C)CCN2CCC(C(O)(c3ccccc3)c3ccccc3)CC2)c1 (centres undefined)	0	0	-	0	0	-	-	-	-
CCCC[C@@H](CCCc1ccc(F)cc1)CCC(=O)N(c1ccccc1)c1ccccc1	0	0	-	0	0	-	-	-	-
COc1cccc(NC(=S)N(Cc2ccccn2)Cc2ccccc2Cl)c1	9.3	0	0	22	0	0	0	24	13
CCOC(=O)c1ccc(NC(=O)C2CCCN(S(=O)(=O)c3ccc(F)cc3)C2)cc1 (centres undefined)	8.8	0	0	25	0	0	0	0	13
CC1C(=O)C(C)C(c2cc(Br)ccc2O)NC1c1cc(Br)ccc1O (centres undefined)	15	0	0	34	0	0	0	0	0
COC(=O)c1cc2c(c3c4cc(OC)ccc4n(S(=O)(=O)c4cccc(C)c4)c13)C(=O)N(Cc1ccccc1OC)C2	0	0	-	0	0	-	-	-	-
CC(C)(N[C@@H](Cc1c[nH]c2ccccc12)C(=O)NCC(c1ccccc1)c1ccccc1)C(=O)NC1CCCCC1	9.9	0	-	21	0	0	0	40	19
Cc1cc(S(=O)(=O)N2CCc3ccccc3C2)ccc1F	0	0	0	22	0	0	0	-	-
